# According to PubChem BioAssay AID1347051 (National Center for Advancing Translational Sciences (NCATS), 2019):
# Among all 1,400 compounds or so, about 980 (70%) were called active. Roughly 16% stayed inconclusive and do not appear here. So high a share suggests a set chosen from earlier hits. Only a sample is shown. A number with no mark means an inactive call. Calls follow the shape of the full dose curve.
# Assay: Natriuretic polypeptide receptor (hNpr1) antagonism - Counterscreen GloSensor control cell line; also: nearly all actives have a fitted effect of over 70% in size
# Details: HEK293 GloSensor cGMP, SNP-stimulated, luminescence; series mostly up to 57.6 µM; activity change, negative = inhibition: at the top concentration
# Description: cGMP production was measured using a circular permutated firefly luciferase (FLuc) enzyme functionally linked to the cGMP binding domain of human phosphodiesterase 5 (GloSensor technology pGS-40F, (Fan, F. et al. 2008). The cGMP-sensor was expressed in human embryonic kidney 293 (HEK-293) cells and FLuc activity was measured after stimulation with the NO-donor sodium nitroprusside (SNP). SNP activates the endogenously expressed soluble guanylyl cyclase (GC) producing cGMP which then binds to the GloSensor resulting in FLuc activation, the enzymatic activity of which can be measured as bioluminescence with addition of luciferin substrate. F. Fan, B. F. Binkowski, B. L. Butler, P. F. Stecha, M. K. Lewis, K. V. Wood, Novel genetically encoded biosensors using firefly luciferase. ACS Chem Biol 3, 346-351 (2008).
# PROTOCOL TABLE (as described by Inglese J, Shamu CE and Guy RK. 2007) SEQUENCE No. (e.g., 1, 2, 3, etc.); PARAMETER (e.g., Cells, Incubation, Reagent, etc.); VALUE and DESCRIPTION. 1. Cells. Seed 1500 HEK293 cGMP-sensor cells per well in 4uL into Greiner 1536-well white/solid bottom high base, TC plates. 2. Incubation. Incubate plated cells at 37C in 5% CO2, 95% RH overnight. 3. Reagent. Add 1uL per well GloSensor reagent from Promega (2% final concentration) or CO2 independent media vehicle control to respective columns of Greiner 1536-well plates. 4. Incubation. Incubate plated cells at room temperature for 2 h, protect from light. 5. Compounds. Library compounds and DMSO vehicle control added at 23nL per well, transferred by Pin Tool. 6. Incubation. Incubate plated cells for 30 min. at room temperature, protect from light. 7. Detector. GloSensor baseline pre-read luminescence measured using CCD-based camera (Viewlux). 8. Compound. Add 1uL of sodium nitroprusside (SNP) to 50 uM final concentration to stimulate soluble guanylyl cyclase (GC) or CO2 independent media as vehicle control. 9. Incubation. Incubate treated cells at room temperature for 20 min., protect from light. 10. Detector. GloSensor post-SNP luminescence measured using CCD-based camera (Viewlux). NOTES (numbers refer to Sequence numbers above; values are from representative experiments) 1. HEK293 cells expressing GIP/pGS-40F were grown to 85-95% confluence (48-72 h) in T175 culture flasks (CO2 independent media supplemented with 10% FBS, 1% Pen/Strep antibiotics, and 1 ug/mL puromycin). Trypsinize and harvest cells from T175 culture flasks and filter through 40 um cell strainer. Cells counted with Invitrogen Countess (30,000,000 - 50,000,000 cells/flask). Cells diluted to a final concentration of 375 cells/uL in CO2 independent media and a Millipore multidrop used to dispense 1500 cells per well (4uL/well) into 13 1536-well Greiner White/Solid bottom, high base tissue-culture treated (TC) plates and one Aurora 1536-well Black/Clear bottom, low base, TC plate (for visual inspection of cell health throughout the duration of the assay). 2. Cells incubated for 24 h. at 37C in 95% RH incubator with metal lid having gas-exchange holes. 3. Prepare GloSensor Reagent (Promega): Reconstitute GloSensor luciferase substrate by adding 8.2mL Hepes buffer to 250mg substrate, mix well, protect from light and stored at -80C. Prepare a fresh 12% GloSensor solution in CO2 independent supplemented plating media (see above). Mix well and store at ambient temperature, protected from light. 1uL 12% GloSensor Luciferase Reagent added (2% final concentration) to respective columns of 13 x 1536-well Greiner plate with BioRaptr, 1uL CO2 independent plating media added to respective columns as vehicle control with BioRaptr. 4. Cells incubated for 2 h. at ambient temperature, protected from light with metal lid having gas-exchange holes. 5. 23nL of library compounds or DMSO vehicle control transferred to 13 Greiner white/solid bottom high base, TC plates in 11 interplate 1:3 titrations (see Yasgar, A. et al. 2008) with Pintool. 6. […]
# % is scaled to controls: 0 for no effect and ±100 for the full control effect; potency is read from the fitted curve at half-maximal effect.
Compound,"activity change, negative = inhibition",Potency
COc1ccc(C2Cn3nnc(C(=O)N4CCN(C(=O)c5ccc(C)cc5C)CC4)c3CO2)cc1 (stereo not given),–,21.7 µM (active)
Cc1cccc(C(=O)N2CCC3(CC2)CC(N(Cc2ccc(F)cc2)C2CC2)CCO3)c1 (stereo not given),-29.5%,–
CC1(C(=O)NCc2ccc3c(c2)OCO3)CCc2cnc(NCc3ccccc3)nc21 (stereo not given),–,44.4 µM (active)
COc1cccc(CNC(=O)Cn2c(N(C)Cc3ccccc3)nc(C)cc2=O)c1OC,–,24.3 µM (active)
O=C1Nc2ccccc2CN(Cc2ccccc2)C12CCNCC2,-14.8%,–
COc1cccc(NC(=O)Cn2c(N(C)Cc3ccccc3)nc(C)cc2=O)c1,–,10.9 µM (active)
CC1(CCCCc2ccccc2)COc2ccc(C(=O)N3CC[S+](=O)([O-])CC3)cc2N1 (stereo not given),-28.2%,–
Cc1noc(C)c1-c1cc(-c2ccccc2Oc2ccccc2)cn2cncc12,-24.7% [at 86.2 µM],–
COc1ccc(-c2noc(CC3CCN(C(=O)CC4CCCCC4)CC3)n2)cc1,–,8.62 µM (active)
O=C(NCc1nnc2cc(-c3nc(C4CC4)no3)ccn12)c1ccc(F)cc1Cl,–,12.2 µM (active)
C1CCC(COCCc2noc(C3CNC3)n2)C1,–,21.7 µM (active)
O=C(c1ccc(F)cc1F)N1CCN(c2cc(-c3ccc(Cl)cc3)[nH]n2)CC1,–,17.2 µM (active)
CN(C)CCNC(=O)C(C)(C)Oc1nn(Cc2cccc(Cl)c2)c2ccccc12,-2.48% [at 86.2 µM],–
CC(C)c1nncn1C1CCN(S(=O)(=O)c2cccc(Br)c2)CC1,–,24.3 µM (active)
Cc1nc(-c2ccncc2)ncc1C(C)Nc1ncnc(C)c1C (stereo not given),–,19.3 µM (active)
O=C(NCC1CC1)c1nc2c(o1)CCN(Cc1cccc(F)c1F)CC2,–,22.2 µM (active)
Cc1ccc2c(c1)nc1n2[C@@H](CNS(=O)(=O)c2ccccc2)COC1,–,35.3 µM (active)
Cc1ccc(C(=O)N2CCN(c3cc(-c4ccc(Cl)cc4)[nH]n3)CC2)c(C)c1,–,6.11 µM (active)
CCN(CCCNC(=O)c1nnn2cc(-c3ccccc3)[nH]c(=O)c12)c1ccccc1,-5.02%,–
Cc1cccc(CN2CCc3nc(C(=O)Nc4ccc(Cl)cc4)oc3CC2)c1,–,8.86 µM (active)
O=C(c1ccc2cc[nH]c2c1)N1CCC2(CC1)N=C(c1ccc(Cl)cc1)NO2,–,15.3 µM (active)
O=C(Cc1c[nH]c2ncc(-c3ccccc3F)cc12)N1CCOCC1,–,28 µM (active)
O=C1NCN(Cc2ccc(Cl)cc2)C12CCN(Cc1ccccc1)CC2,–,13.7 µM (active)
Cc1noc(C)c1-c1cnc2[nH]cc(CC(=O)N3CCOCC3)c2c1,–,22.2 µM (active)
CC1=NS(=O)(=O)N(C)C=C1C(=O)OCc1nc(-c2ccc(C)cc2)no1,–,8.62 µM (active)
COc1cccc(C2Cn3nnc(-c4nc(-c5ccccc5)no4)c3CO2)c1 (stereo not given),-12.6%,–
COc1ccccc1Nc1cnc2ccc(N(C)Cc3cccnc3)nn12,–,35.3 µM (active)
Cc1ccc(OCc2nc(C3CCN(C(=O)CCc4nc5ccc(Cl)cc5[nH]4)CC3)no2)cc1,–,24.3 µM (active)
COc1ccc(C(=O)N2CCC(n3cc(-c4nc(C(C)C)no4)nn3)CC2)cc1F,5.01%,–
CC(C)(C)c1csc(NC(=O)c2ccc3c(c2)OCCN(C2CCC2)C3)n1,–,25 µM (active)
